# Screening results deposited in PubChem by National Center for Advancing Translational Sciences (NCATS).
# Compounds with a hit are over-represented: about 21% of the library has one in this group of screens.
# TDP1 cell CPT = qHTS for Inhibitors of human tyrosyl-DNA phosphodiesterase 1 (TDP1): qHTS in cells in presence of CPT; chicken DT40 Tdp1-/-;hTDP1 cells + 20 nM CPT, ATP luminescence, 48 h; Potency, µM (top dose mostly 46.2 µM), without a hit: top-dose activity change, negative = growth inhibition, hits mostly inhibitors; 12% of 420,000 active; also: potency is read from the fitted curve at half-maximal effect; % is scaled to controls: 0 for no effect and ±100 for the full control effect; nearly all actives have a fitted effect of over 55% in size
#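 Cell growth measured by CellTiter-Glo luminescence after a minimum 48 h, 37 C compound exposure with 20 nM CPT in Tdp1-knockout DT40 cells stably expressing hTDP1, seeded 400/well; qHTS titration format.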
# D3 ag = qHTS of D3 Dopamine Receptor Agonist: qHTS; D(3) dopamine receptor (Homo sapiens), P35462; D3R DiscoveRx beta-arrestin cells, luminescence, 90 min; max activation, %; 0.58% of 410,000 active; AID 652048, 2013; in the data active = max activation above about 30%; also: 0% is about no effect
# Target sequence (P35462 whole entry, looked up): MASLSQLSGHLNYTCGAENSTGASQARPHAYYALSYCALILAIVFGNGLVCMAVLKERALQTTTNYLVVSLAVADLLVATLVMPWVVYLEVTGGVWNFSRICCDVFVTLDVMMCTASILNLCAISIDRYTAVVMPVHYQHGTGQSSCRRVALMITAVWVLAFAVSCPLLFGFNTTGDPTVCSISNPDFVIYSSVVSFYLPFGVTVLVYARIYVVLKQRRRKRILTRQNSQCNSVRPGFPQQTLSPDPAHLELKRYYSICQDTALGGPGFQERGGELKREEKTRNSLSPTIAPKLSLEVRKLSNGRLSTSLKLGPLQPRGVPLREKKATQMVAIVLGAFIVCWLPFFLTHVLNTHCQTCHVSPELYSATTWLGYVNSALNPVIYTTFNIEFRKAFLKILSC
#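 Cells at 1500/well, incubated overnight, then treated with pinned compounds (dopamine as control) for 90 min at 37 degrees C. DiscoveRx reagent added for 30 - 60 minutes at room temperature; luminescence read.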
# IL-1B inflam inh = qHTS for Inhibitors of Inflammasome Signaling: IL-1-beta AlphaLISA Primary Screen; THP-1 LPS/ATP IL-1B secretion, AlphaLISA, 16 h; stronger effect = lower value; activity change, % at 57.5 µM; 4.7% of 360,000 active; in the data active = activity change below about -50%; inconclusive = mostly about -30% to -49%; also: % is scaled to controls: 0 for no effect and ±100 for the full control effect
#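 Secreted IL-1B measured by AlphaLISA bead assay after 16 h compound exposure of THP-1 cells; compounds (final up to 57.5 uM) added 1 h before LPS (250 ng/mL) and ATP (1.25 mM) stimulation; lower signal means less secretion.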
# DT40 TDP1 no CPT = qHTS for Inhibitors of human tyrosyl-DNA phosphodiesterase 1 (TDP1): qHTS in cells in absence of CPT | DT40 Tdp1-/- hTDP1 cells, no CPT, ATP luminescence, 48 h | Potency, µM (series often up to 46.2 µM), inactives show at the top dose activity change, negative = growth inhibition, most hits filed as inhibitors | 15% of 420,000 active; also: potency is read from the fitted curve at half-maximal effect; % is scaled to controls: 0 for no effect and ±100 for the full control effect; nearly all actives have a fitted effect of over 55% in size
#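 Camptothecin absent (DMSO only). Human TDP1-complemented DT40 knockout cells, 400 cells/well, 37 °C for minimum 48 hr; ATP measured via CellTiter-Glo, 30 min dark incubation, luminescence.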
# ClpP mod = qHTS Assay for Activators of ClpP; ATP-dependent Clp protease proteolytic subunit (Bacillus subtilis (strain 168)), P80244; purified B. subtilis ClpP, FRET peptide cleavage, 20 min; Potency, µM (series often up to 57.5 µM), for inactives: at the top dose activity change, negative = active; 1.9% of 340,000 active; active = well fitted falling curve with a large enough effect; inconclusive = small, poorly fitted or top-dose-only effect; inactive = no such curve, though single readings can be large or run the other way; also: potency is read from the fitted curve at half-maximal effect; the source files actives as falling curves though it sought activators and does not explain the sign; nearly all actives have a fitted effect of over 65% in size
# Target sequence (P80244 whole entry, looked up): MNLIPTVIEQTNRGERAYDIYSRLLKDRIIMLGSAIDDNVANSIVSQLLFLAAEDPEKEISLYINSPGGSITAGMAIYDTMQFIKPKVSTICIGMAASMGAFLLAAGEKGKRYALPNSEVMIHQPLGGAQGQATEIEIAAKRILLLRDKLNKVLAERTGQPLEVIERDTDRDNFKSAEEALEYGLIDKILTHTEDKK
#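 ClpP 10 microg/mL final, pH 8 Tris/KCl buffer with BSA, glycerol, Tween-20; compound pinned in; FRET-FV substrate; RT 20 min; Ex320/Em430; ΔFRET vs ADEP 5.8 microM, DMSO, no enzyme.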
# D3 antag = qHTS of D3 Dopamine Receptor Antagonist: qHTS; max response, negative = inhibition, %; D(3) dopamine receptor (Homo sapiens), P35462; 2.5% of 360,000 active; D3R cells, DiscoveRx beta-arrestin luminescence, antagonist mode; stronger effect = lower value; in the data active = max response below about -50%; inconclusive = no clear call, values can overlap the other calls; also: % is scaled to controls: 0 for no effect and ±100 for the full control effect
#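 Cells expressing the human receptor were seeded at 1500 cells/well, incubated overnight at 37 degrees C in 5% CO2, then exposed to library compounds with dopamine controls for 90 minutes at 37 degrees C before luminescent detection.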
# * hit, by the source's call; ? = inconclusive; . = no result given; ! = a repeat was not active. Unless noted, calls follow the shape of the dose curve; as a rule, active = well fitted inhibition curve with a large enough effect; inconclusive = small, poorly fitted or top-dose-only effect; inactive = flat fitted curve, though single readings scatter.
SMILES,TDP1 cell CPT,D3 ag,IL-1B inflam inh,DT40 TDP1 no CPT,ClpP mod,D3 antag
O=C(c1ccccc1)N1N=C(c2ccccc2)CC1c1ccc2nccnc2c1 (centres undefined),?,15.1,-3.4,?,-2.8%,-0.8
Fc1ccc(-c2cn3cc(C(F)(F)F)cc(Cl)c3n2)cc1,-2.2%,0.3,19.8,-28.7%,?,-7.4
COc1ccc(N=Cc2nc(-c3ccccc3)oc2OC(=O)c2ccccc2)cc1,20.6µM*,1.5,-0.4,23.1µM*,-4.6%,4.4
CCc1ccccc1NC(=O)CN(C)C(=O)c1cc(C2CC2)nc2c1cnn2C(C)C,-23.6%,-1.9,-4.7,-4.2%,-12.2%,4.4
CCCNC(=O)c1ccc2c(c1)C1C3CCC(C3)C1C(c1ccccc1)N2 (centres undefined),20.6µM*,-9.9,?,?,?,-29.4
CCOC(=O)c1cn(CC(=O)Nc2ccc(OC)cc2OC)nn1,3.4%,3.2,23.8,0.2%,-1.4%,16.7
CCCCCCN(CCCCCC)C(=O)Cc1c(-c2ccc(F)cc2)[nH]c2ccccc12,9.44µM*!,17.1,-11.7,13µM*,4.9%,41.5
Cc1ccc(C(=O)NCCN2CCC(n3c(=O)[nH]c4ccccc43)CC2)cc1,?,-14.6,.,?,-0.7%,-106.4*
CC(=O)CSc1ccc(-c2nc3ccccc3[nH]2)cn1,10.3µM*,-0.9,-58.4*,8.2µM*,1.0%,-8.1
COc1cc(-c2c(-c3ccsc3)sc3ccccc23)cc(OC)c1OC,0.9%,12.4,13.3,5.5%,-20.8%,38.1
O=C(CCS(=O)(=O)c1ccc(Br)cc1)N1CCN(c2ccc(F)cc2)CC1,?,-1.3,-8.9,16.4µM*,2.3%,1.7
COc1cc(OC)c(OC)cc1/C=C/C(=O)OCC(=O)Nc1c(C)n(C)n(-c2ccccc2)c1=O,?,-2.6,-14.9,1.03µM*,-14.1%,-12.1
CN(CCc1ccc(Cl)c(Cl)c1)C[C@@H](O)COc1ccc(NS(C)(=O)=O)cc1,?,.,.,23.7µM*,.,.
O=C1CC(NS(=O)(=O)c2cc(F)ccc2F)CN1c1ccc2c(c1)OCCO2 (centres undefined),-18.2%,-2.0,2.9,-20.3%,-2.3%,-12.3
O=C(COc1ccccc1Cl)NNC(=O)Cn1[nH]c(=O)c2ccccc2c1=O,9.2µM*,-2.1,5.9,?,-5.0%,-4.6
N=c1c2c(n(Cc3ccccc3)c3c1CCC3)CCC2,1.64µM*,-3.0,-28.2,0.581µM*,-1.8%,-6.1
COc1ccc(NC(=O)N(C(C)C)C2CCN(C(C)=O)CC2)c(OC)c1,-9.6%,2.9,.,-0.8%,-0.6%,.
CC(C)n1ncc2c(C(=O)NCCc3ccc(F)cc3)cc(C3CC3)nc21,?,-9.2,?,23.1µM*,31.6µM*,11.1
Cc1ccc(C(=O)Nc2cccc(-c3ccc(N4CCOCC4)nn3)c2)cc1[N+](=O)[O-],10.3µM*,22.7,-2.7,?,1.8%,3.1
O=S(=O)(c1ccc(F)cc1)N1CCN(C(=S)NC2CC2)CC1,-0.5%,-4.3,-5.8,?,0.5%,-22.2
CCO[C@H]1OC(C(=O)NCc2ccccc2)=C[C@@H](C(C)(C)C)[C@@H]1CCCO,-25.1%,20.0,11.9,-22.6%,1.8%,0.6
Fc1ccc(-c2cc(C(F)(F)F)nc(-n3cc(Cl)cn3)n2)cc1,-26.9%,2.9,-25.4,?,-13.3%,-11.3
COc1ccc(C(CC(=O)NCc2ccc(Cl)cc2)N2Cc3ccccc3C2=O)cc1OC (centres undefined),18.4µM*,-15.0,.,13µM*,3.2%,.
COc1cc(-c2nnc(SCc3cc(=O)oc4cc(C)ccc34)o2)cc(OC)c1OC,?,-1.2,-3.3,29.1µM*,-17.0%,15.3
C/C=C/c1ccc(OCC(O)CNCCc2ccc(OC)cc2)c(OC)c1 (centres undefined),?,-9.1,?,?,-7.2%,-4.3
SMILES,TDP1 cell CPT,D3 ag,IL-1B inflam inh,DT40 TDP1 no CPT,ClpP mod,D3 antag
CCC(C)(C)n1nnnc1C(C(C)C)N1CCC(C(N)=O)CC1 (centres undefined),-0.3%,4.0,34.3,-1.4%,-15.9%,-9.2
CCS(=O)(=O)c1ccc(O)c(NC(=O)c2ccc(S(=O)(=O)N3CCCCCC3)cc2)c1,-6.6%,4.5,9.9,-3.2%,.,-1.8
COc1ccc(F)cc1-c1cc(C(=O)NCc2ccccc2)[nH]n1,-22.4%,-16.3,-67.2*,?,-1.0%,-4.4
C[C@H](O)CC(=O)O,-31.3%,-6.4,28.7,3.2%,1.9%,?
Cc1ccccc1Cn1c(SCc2ccc(C(=O)NC(C)c3ccccc3)cc2)nc2ccncc21 (centres undefined),9.2µM*,-18.8,.,16.4µM*,-9.0%,.
O=C(N/N=C/c1cn(-c2cccs2)nc1-c1ccccc1)c1ccccc1Br,23.1µM*,1.4,?,23.1µM*,22.4µM*,8.5
COc1cccc(NC(=O)CN(C)C(=O)c2cc3c(s2)CCCCC3)c1,-16.2%,-3.8,15.8,-29.4%,-0.1%,-0.7
CCN1CCN(c2ccc(S(=O)(=O)N3CCOCC3)cc2NC(=O)c2ccc(C)c(C)c2)CC1,?,-14.7,-1.2,?,-1.4%,-8.7
CC1(C)CC(=O)C(C=Nc2ccc3c(c2)OCO3)=C(O)C1,-26.4%,-15.5,1.2,-10.2%,-2.2%,0.0
CC(C(=O)NC1CCCC1)n1c(C2CCCC2)nc2ccccc21 (centres undefined),-27.0%,-7.3,-5.2,-18.7%,0.9%,-13.7
CCOc1ccc(/C=C2\SC(=S)N(CCCC(=O)NCCCN3CCOCC3)C2=O)cc1,18.4µM*,0.7,-89.4*,?,.,-23.7
COc1ccc(C(=O)O)cc1S(=O)(=O)Nc1cc(Cl)ccc1N1CCOCC1,-3.1%,2.6,4.1,11.2%,0.8%,7.0
O=S(=O)(c1ccc(S(=O)(=O)N2CCN(C3CCCCC3)CC2)cc1)N1CCCCCC1,-1.7%,10.7,2.5,-3.1%,0.1%,12.6
CC1=C(C(=O)N2CCCCC2)C(c2cccc(Cl)c2)n2c(nc3ccccc32)N1 (centres undefined),16.4µM*,-8.6,.,?,-17.9%,.
COc1ccc(-c2nn(-c3ccccc3)cc2C(=O)N2CCN(C(=O)c3ccco3)CC2)cc1,-12.1%,-0.2,-25.4,-13.4%,.,0.7
COc1cc(NS(=O)(=O)c2ccc(NC(=O)COc3ccc(Cl)cc3Cl)cc2)nc(OC)n1,-3.4%,4.7,.,2.0%,0.1%,.
